PKA-R1A act – activators of PKA-R1A holoenzyme, primary screen, biochemical, fluorescence polarization, Cy5-IP20, bovine R1A, mouse PKAc | cAMP-dependent protein kinase type I-alpha regulatory subunit (Bos taurus) + … | PKA-R1A dissociation; scaled: DMSO 0%, 113 µM cGMP 100% | activation, % at 11.4 µM | 340,000 compounds, 0.083% hits;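 active = percent activation above the mean of all tested compounds plus 3 SD, cut at about 19% in these data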;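 also: higher means more PKAc released from R1A so a rise in polarization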
PAFAH1B3 inh – PAFAH1B3 enzyme inhibitors, primary screen, biochemical, fluorescence polarization, human; inhibition, % at 3.39 µM; Platelet-activating factor acetylhydrolase IB subunit alpha1 (Homo sapiens), Q15102; 340,000 compounds, 0.28% hits; recombinant PAFAH1B3, FP-rhodamine probe;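 active = inhibition above the screen-wide average of all tested compounds plus 3 SD, cut at about 25% in these data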;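 also: 0% = enzyme with DMSO only and 100% = wells lacking PAFAH1B3 protein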
Target sequence (Q15102 whole entry, looked up): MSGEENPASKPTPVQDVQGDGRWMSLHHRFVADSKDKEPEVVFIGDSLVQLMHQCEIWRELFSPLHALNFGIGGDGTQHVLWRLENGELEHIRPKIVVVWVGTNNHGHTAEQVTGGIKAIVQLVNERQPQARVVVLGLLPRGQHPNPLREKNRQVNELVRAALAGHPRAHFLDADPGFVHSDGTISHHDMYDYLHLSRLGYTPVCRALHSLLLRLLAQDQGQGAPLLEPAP
PKA-R2B activ – activators of PKA-R2B holoenzyme, primary screen, biochemical, fluorescence polarization, Cy5-IP20, human | PKA-R2B holoenzyme dissociation; R2B truncated from residue 108, S112A mutant; 0% DMSO only, 100% 113 µM cGMP | AID 504700, 2011 | 340,000 compounds, 0.079% hits | activation, % at 11.4 µM | cAMP-dependent protein kinase catalytic subunit beta (Homo sapiens) + cAMP-dependent …;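 active = activation above a cutoff set at the mean over all compounds plus 3 SD, cut at about 18% in these data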;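 also: higher means more holoenzyme dissociation and a rise in polarization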
PAFAH2 FP inh – PAFAH2 enzyme inhibitors, primary screen, biochemical, fluorescence polarization, human; inhibition, % at 3.39 µM; Platelet-activating factor acetylhydrolase 2, cytoplasmic (Homo sapiens), Q99487; 340,000 compounds, 0.99% hits; recombinant PAFAH2, FP-rhodamine activity probe;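 active = inhibition above the mean over all tested compounds plus 3 SD, cut at about 30% in these data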;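 also: inhibitors block probe labeling of enzyme so polarization drops; 0% = enzyme with DMSO and 100% = wells lacking PAFAH2 protein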
PAFAH1B2 inh – PAFAH1B2 enzyme inhibitors, primary screen, biochemical, fluorescence polarization, human. recombinant PAFAH1B2, FP-rhodamine activity probe. inhibition, % at 3.39 µM. 340,000 compounds, 1.2% hits;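 active = inhibition above the mean of all tested compounds plus 3 SD, cut at about 24% in these data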;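 also: 0% = enzyme with DMSO and 100% = wells lacking PAFAH1B2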
pPAFAH FP inh – pPAFAH enzyme inhibitors, primary screen, biochemical, fluorescence polarization, human; 330,000 compounds, 1.5% hits; AID 463082, 2010; Platelet-activating factor acetylhydrolase (Homo sapiens), Q13093; recombinant pPAFAH, FP-rhodamine probe fluorescence polarization; inhibition, % at 3.39 µM;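 active = inhibition above the mean inhibition across the screen plus 3 SD, cut at about 25% in these data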;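 also: inhibitors block binding of the rhodamine activity-based probe so polarization drops; 0% = enzyme with DMSO and 100% = wells lacking pPAFAH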
Target sequence (Q13093 whole entry, looked up): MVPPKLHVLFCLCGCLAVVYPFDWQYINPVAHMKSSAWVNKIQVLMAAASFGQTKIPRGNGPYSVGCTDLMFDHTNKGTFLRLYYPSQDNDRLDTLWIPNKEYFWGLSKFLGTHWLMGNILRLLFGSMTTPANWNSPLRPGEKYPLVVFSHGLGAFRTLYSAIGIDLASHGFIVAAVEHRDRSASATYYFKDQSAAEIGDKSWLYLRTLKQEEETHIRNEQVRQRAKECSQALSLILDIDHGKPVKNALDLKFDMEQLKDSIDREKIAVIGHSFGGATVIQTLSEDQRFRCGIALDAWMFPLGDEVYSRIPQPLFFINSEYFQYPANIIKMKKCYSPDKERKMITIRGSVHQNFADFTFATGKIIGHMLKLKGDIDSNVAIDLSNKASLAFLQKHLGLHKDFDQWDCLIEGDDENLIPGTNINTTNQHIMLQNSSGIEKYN
pPAFAH confirm – pPAFAH (PLA2G7) enzyme inhibitors, confirmation, biochemical, fluorescence polarization, human; recombinant pPAFAH, FP-Rh probe fluorescence polarization; inhibition, % at 3.39 µM; 2,300 compounds, 72% hits; shares compounds with pPAFAH FP inh;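 active = mean inhibition of the triplicate above the hit cutoff set for the earlier primary screen, cut at about 25% in these data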;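 also: 0% = enzyme with DMSO and 100% = wells lacking pPAFAH enzyme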
* = called active by the depositor; / = not tested or not shown. Shown are actives, neighbours in structure and some others; about 2.6% of the full set was active somewhere.

SMILES | PKA-R1A act | PAFAH1B3 inh | PKA-R2B activ | PAFAH2 FP inh | PAFAH1B2 inh | pPAFAH FP inh | pPAFAH confirm
CC1=C(C(=O)OCc2ccccc2)C(c2ccc(-c3ccccc3)cc2)NC(=O)N1CCCCCC(=O)O (configuration not stated) | -4 | 4 | -9 | 11 | 4 | 46* | 41*
CCn1c(C)nc2cc(NC(=O)Nc3cccc(C(C)=O)c3)ccc21 | 6 | 4 | 2 | -6 | 6 | -3 | /
O=c1c(O)cccc2cc(O)c(O)c(O)c12 | -2 | 42* | -6 | 87* | 35* | 94* | 88*
O=C(COC(=O)c1ccc(O)cc1)Nc1ccc(N2CCCCC2)cc1 | 3 | 4 | -4 | 60* | 4 | 48* | 34*
COc1ccc(NC(=O)CSc2sc3c(O)cc(=O)[nH]c3c2C#N)c(OC)c1 | -1 | 13 | 6 | 23 | 9 | 36* | 14
CCCc1nc2ccccc2c(=O)n1CCc1ccccc1 | -7 | 8 | -3 | -5 | 8 | 6 | /
COc1ccc([C@H]2C[C@H](O)[C@@H](n3cc(COC(=O)c4ccccc4)nn3)CN2CC2CCCCC2)cc1 | -11 | / | -7 | / | / | / | /
Cc1c(-c2cc(Br)ccc2O)nc2cc3c(cc2c1C)OCO3 | -5 | 3 | -1 | 2 | 6 | 2 | /
Cc1ccc(NC(=O)Cc2ccccc2F)cc1S(=O)(=O)N1CCCCCC1 | -3 | 0 | 1 | 5 | -5 | 2 | /
Cc1ccc(S(=O)(=O)/N=C(/Nc2cccc3ccccc23)c2ccc(F)cc2)cc1 | 1 | -3 | -2 | 3 | 18 | 1 | /
COc1ccc(C2C(C#N)=C(N)Oc3c2ccc2cccnc32)cc1OC (configuration not stated) | -13 | 1 | 12 | 4 | 4 | 10 | /
CCOP(=O)(OCC)c1nc(-c2cccc3ccccc23)oc1NCCc1ccc(OC)cc1 | -6 | 7 | 0 | 6 | -1 | 38* | 44*
C[C@@H]1CN([C@H](C)CO)C(=O)CCCn2nncc2CO[C@H]1CN(C)Cc1ccc(C(F)(F)F)cc1 | -1 | / | 2 | / | / | / | /
COc1ccc(C(=O)CC(=O)C(=O)Nc2ccc([N+](=O)[O-])cc2C)cc1 | 2 | 15 | -5 | -8 | 6 | 48* | 8
NS(=O)(=O)c1ccc(NC2(C(=O)O)CCCC2)cc1 | 0 | 6 | -3 | 5 | 5 | 3 | /
COc1ccc(CCn2c(C)cc(C(=O)CSc3nc(N)cc(=O)[nH]3)c2C)cc1 | 9 | -2 | 4 | -4 | 1 | 35* | 31*
O=C(Nc1ccc(N2CCCC2)cc1)c1cc(Br)ccc1Cl | -20 | 6 | 0 | 2 | 4 | 47* | 5
COc1ccc(-c2nnn(-c3ccc(Cl)cc3Cl)c2N)cc1 | -7 | 5 | 1 | 7 | 3 | 2 | /
O=C1NN(c2ccc(Br)cc2)C(=O)/C1=C\c1ccc(O)cc1O | 11 | 6 | -7 | 24 | 15 | 37* | 25*
COc1cc(C2Nc3c(F)cccc3C3C=CCC32)cc(Br)c1OC (configuration not stated) | -10 | 1 | -1 | 3 | 8 | 2 | /
COc1ccc(S(=O)(=O)Nc2cccc3c2O[C@H](CN(C)Cc2ccc(Oc4ccccc4)cc2)[C@@H](C)CN([C@H](C)CO)C3=O)cc1 | -2 | 4 | -1 | 6 | -2 | 26* | /
O=P(O)(C(O)c1ccccc1)C(O)c1ccccc1 (configuration not stated) | -9 | 1 | 0 | -1 | -1 | 5 | /
CN(c1ccccc1)c1ccc(/C=C(\CCC(=O)O)c2nc3ccccc3s2)cc1[N+](=O)[O-] | -6 | -3 | -5 | 32* | 89* | 54* | 58*
O=C(CSc1nnc(SCc2ccccc2)s1)N/N=C/C=C\c1ccco1 | -5 | 3 | 2 | 27 | 3 | 28* | /
Cc1ccc(Nc2nc(-c3c(C)nc4ncccn34)cs2)cc1 | -2 | 7 | -2 | 5 | 4 | 18 | /
SMILES | PKA-R1A act | PAFAH1B3 inh | PKA-R2B activ | PAFAH2 FP inh | PAFAH1B2 inh | pPAFAH FP inh | pPAFAH confirm
CCOc1ccc(NC(=S)NC(=O)/C=C/c2ccc(C)cc2)c([N+](=O)[O-])c1 | 3 | -21 | 4 | -9 | -2 | 38* | -2
CCOc1ccccc1NC(=O)Cn1c(=O)sc2ccccc21 | 1 | -2 | -5 | 3 | 2 | 0 | /
O=C(Nc1ccccc1)c1ccc2nc(-c3ccco3)c(-c3ccco3)nc2c1 | -4 | 21 | 3 | 27 | 13 | 66* | 22
C=C1C(=O)C23CCC4C(C)(C(=O)OC)CCCC4(C)C2CCC1(O)C3 (configuration not stated) | -2 | -2 | -6 | -4 | 3 | / | /
Cc1cc(NC(=O)CSc2sc3c(O)cc(=O)[nH]c3c2C#N)ccc1Br | -3 | 9 | 6 | -5 | 7 | 52* | 27*
Cc1ccc(N=Nc2c(O)[nH]c(=O)[nH]c2=O)cc1S(=O)(=O)Nc1ccc(Br)cc1 | -5 | 13 | -14 | 18 | 0 | 76* | 25
O=c1nc(/C=C/c2cccn2-c2ccc([N+](=O)[O-])cc2)cc(C(F)(F)F)[nH]1 | -1 | 1 | -2 | 6 | 9 | 36* | 15
Cc1ccc(S(=O)(=O)Nc2cc(Cl)c(O)c3ncccc23)cc1 | 2 | 19 | -2 | 5 | 8 | 46* | 37*
Cc1cccc(C(=O)Nc2ccc(S(=O)(=O)Nc3nc(C)cc(C)n3)cc2)c1 | -1 | 7 | -10 | 1 | 3 | 8 | /
COc1ccc(N(C)C(=O)c2cc3c(s2)-c2ccccc2S(=O)(=O)C3)cc1 | -11 | -2 | -11 | -6 | 3 | 0 | /
Cc1[nH]c2ccc(C(=O)OCC(=O)NC3(C#N)CCCCC3)cc2c1C | 6 | 7 | -4 | 86* | 2 | 45* | 43*
CC(=O)Nc1ccc(C=NNc2ccc(S(=O)(=O)Nc3ccccc3C(=O)O)cc2[N+](=O)[O-])cc1 | -7 | 27* | -12 | 29 | 26* | 64* | 66*
NC(=O)c1ccc(-n2nnnc2SCC(=O)c2ccc(O)c(O)c2)cc1 | -5 | 16 | 0 | 14 | 5 | 37* | 67*
Cc1ccc(Cl)cc1NC(=O)CSc1sc2c(O)cc(=O)[nH]c2c1C#N | 5 | 18 | -3 | 9 | 7 | 20 | /
N#CCCN1CCN(Cc2ccccc2)CCC1=O | -20 | 0 | -10 | 2 | -1 | 5 | /
